FLuc counter – qHTS profiling assay for firefly luciferase inhibitor/activator using purifed enzyme and Km concentrations of substrates (counterscreen for miR-21 project); Potency, µM (highest dose often 57.5 µM), actives largely listed as inhibitors; AID 588342, 2011; purified FLuc, Km substrates, luminescence inhibition; Luciferin 4-monooxygenase (Photinus pyralis), P08659; 360,000 tested, 6.9% active; also: nearly all actives have a fitted effect of over 55% in size
Target sequence (P08659 whole entry, looked up): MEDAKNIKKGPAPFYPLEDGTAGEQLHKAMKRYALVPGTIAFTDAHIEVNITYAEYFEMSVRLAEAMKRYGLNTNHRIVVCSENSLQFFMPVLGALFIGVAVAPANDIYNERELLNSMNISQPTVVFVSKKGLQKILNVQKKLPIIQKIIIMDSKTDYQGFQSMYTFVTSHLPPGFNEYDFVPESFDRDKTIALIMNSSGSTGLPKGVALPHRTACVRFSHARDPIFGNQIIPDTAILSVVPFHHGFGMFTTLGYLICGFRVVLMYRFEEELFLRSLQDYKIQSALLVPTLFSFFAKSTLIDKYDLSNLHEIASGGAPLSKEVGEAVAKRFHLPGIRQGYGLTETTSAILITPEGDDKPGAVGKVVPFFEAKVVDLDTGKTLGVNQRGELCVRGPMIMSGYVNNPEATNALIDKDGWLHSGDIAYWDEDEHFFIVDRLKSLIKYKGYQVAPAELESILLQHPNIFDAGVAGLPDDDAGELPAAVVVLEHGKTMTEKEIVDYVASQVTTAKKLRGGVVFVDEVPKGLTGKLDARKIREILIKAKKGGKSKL
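Biochemical qHTS of compounds, final roughly 60 µM downward over six points, against 10 nM purified firefly luciferase using Km concentrations of substrates (10 uM D-luciferin, 10 uM ATP) in Tris acetate pH 7.5 buffer; luminescence output.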
Luc counter – Counterscreen for Luciferase (Kinase-Glo TM) Inhibition; Potency, µM (doses to about 38.3 µM), actives largely listed as inhibitors; 200,000 tested, 0.28% active; Luciferin 4-monooxygenase (Photuris pensylvanica), Q27757; Kinase-Glo luciferase, ATP luminescence, 8 min; AID 1379, 2008; also: nearly all actives have a fitted effect of over 60% in size
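Recombinant Kinase-Glo luciferase, 10 uM ATP (linear range), luciferin; imidazole pH 7.2 / KCl / MgCl2 / Tween / BSA buffer; 8 min RT; luminescence.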
ELG1 genotox – qHTS screen for small molecules that induce genotoxicity in human embryonic kidney (HEK293T) cells expressing luciferase-tagged ELG1 | HEK293T ELG1-luciferase reporter, luminescence, 16 h | Potency, µM (titrated, usually from 46 µM), usual class: activators | 330,000 tested, 1.3% active | AID 504466, 2011; also: nearly all actives have a fitted effect of over 60% in size
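HEK293T cells expressing luciferase-tagged ELG1 were exposed to compound or DMSO vehicle for 16 hr at 37 °C and 5% CO2. Luciferase activity was then measured with ONE-Glo after 30 min at room temperature.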
Rab9 prom act – qHTS Assay for Rab9 Promoter Activators; Huh7 Rab9 promoter-luciferase reporter, luminescence, 24 h; Potency, µM (titrated, usually from 9.22 µM), usual class: activators; 320,000 tested, 2.8% active; AID 485297, 2010; also: nearly all actives have a fitted effect of over 60% in size
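Cells were plated at 1500 per well in reduced-serum medium with 10% FBS and left 2 h. Compound in DMSO was then added for 24 h at 37 °C. Reporter signal was read by luminescence after 10 min with luciferase detection reagent.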
NPC1 prom act – qHTS Assay for NPC1 Promoter Activators; Potency, µM (titrated, usually from 9.22 µM), most hits filed as activators; AID 485313, 2010; Huh7 NPC1 promoter luciferase reporter, 24 h; 320,000 tested, 2.4% active; also: nearly all actives have a fitted effect of over 60% in size
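Huh7 reporter cells (NPC1 promoter driving luciferase) are dosed with compound for 24 h at 37 °C, 5% CO2; luciferase detection reagent is then added and luminescence measured after 10 min at ambient temperature.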
SMN2 splice up – qHTS Assay for Enhancers of SMN2 Splice Variant Expression. AID 1458, 2008. HEK293 SMN2-luciferase splicing reporter, luminescence, 30-36 h. Potency, µM (highest dose often 46.1 µM), most hits filed as activators. 210,000 tested, 2.8% active; also: nearly all actives have a fitted effect of over 55% in size
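qHTS luciferase splicing reporter: luminescence rises when SMN2 exon 7 is included in transfected HEK293 cells. Compound exposure lasted 30-36 h at 37C, with 4.5 mM final sodium butyrate as control, followed by a ONE-Glo read.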
Hits are given with their value; 0 = inactive; ? = inconclusive; - = not tested or not shown; [ ] = dose if it differs, or a comment. Shown are actives, neighbours in structure and some others; about 7.5% of the full set was active somewhere. Calls follow the shape of the dose curve; as a rule, active = well fitted curve in the direction sought with a large enough effect; inconclusive = small, poorly fitted or top-dose-only effect, or another doubt; inactive = no such curve, though single readings can be large; an effect the other way counts as inactive or inconclusive.

SMILES	FLuc counter	Luc counter	ELG1 genotox	Rab9 prom act	NPC1 prom act	SMN2 splice up
COc1cc2c(cc1OC)[C@@H](NC(=O)COc1ccccc1)[C@H](OCc1ccccc1)C2	-	-	0	-	-	-
C/C(=N/NC(=O)c1ccncc1)c1c[nH]c2ccccc12	0	0	0	0	0	0
CC(=O)c1cc(C(=O)Nc2ccc3ccccc3c2)c(C)o1	0	-	0	0	0	-
O=c1[nH]c(/C=C/c2ccccn2)nc2ccccc12	19µM	-	?	1.58µM	1.58µM	-
COc1cc2c(=O)c(S(=O)(=O)c3ccccc3)cn(CC(=O)Nc3ccccc3C)c2cc1OC	0	-	-	-	-	0
Clc1ccc2nc(CSCc3ccccc3)cn2c1	7.6µM	0	?	2µM	1.6µM	13µM
COC(=O)c1ccc(/C=C2\N=C(SC)SC2=O)cc1	0	-	0	0	0	-
Cc1c(CCC(=O)N2CCC(C(=O)NCCCCCC(=O)O)CC2)c(=O)oc2cc3oc4c(c3cc12)CCCC4	13µM	-	0	0	0	-
COc1ccc(/C=C2/SC(=S)N(CCCC(=O)N3CCN(C)CC3)C2=O)cc1	21.3µM	-	0	0	0	-
O=C(Nc1ccc(Cl)cc1)Nc1ccccc1Sc1ncc([N+](=O)[O-])s1	12µM	-	?	?	?	-
C/C(=N/NC(=O)c1ccccn1)c1ccncc1	17µM	-	?	?	3.5µM	-
COc1ccc(CNC(=O)CCc2c(C)nc3c(c(C)nn3-c3ccccc3)c2C)cc1	0	-	-	-	-	0
O=C(Nc1ccnc(-c2ccncc2)n1)c1ccc(Cl)cc1	0	0	0	0	0	0
CCCN(c1ccccc1F)S(=O)(=O)c1cc(-c2cc(C)no2)ccc1C	0	-	-	-	-	-
COc1ccccc1OCc1cc(C(=O)N2CC3C[C@@H]4CC2C[C@H](C3)C4)no1	17µM	-	?	3.5µM	4.5µM	-
COc1ccc(Nc2nnc(-c3ccc(O)cc3)c3ccccc23)cc1	24µM	0	?	0	0	0
OC(CNc1ncnc2sccc12)c1ccccc1 (stereo not drawn)	16.9µM	-	0	0	?	-
O=C1CN(S(=O)(=O)c2cccc(C(=O)O)c2)c2ccccc2N1	0	-	0	0	0	-
CS(=O)(=O)N(Cc1ccccc1)c1ccc(C(=O)Nc2ccc(Cl)cc2)cc1	0	-	-	-	-	0
C/C(=N\NC(=O)c1ccccc1O)c1ccc(NC(=O)c2ccccc2)cc1	21µM	-	0	?	?	-
CCc1ccc(-c2nnn(CCC(=O)OC)n2)cc1	15µM	0	0	0	0	0
COc1cc(OC)c(N(C)C(=O)c2cn(C3CCCC3)c(=O)c3c2c2ccccc2n3C)cc1Cl	0	-	-	-	-	0
C/C(=N/Nc1nc(-c2ccc(Cl)cc2)cs1)c1cccs1	15µM	0	0	?	0	?
O=C(N/N=C/c1sc2ccccc2c1O)c1ccccc1	17µM	0	?	0	0	0
O=C(c1cc(COc2ccc(F)cc2F)on1)N1CC2C[C@@H]3CC1C[C@H](C2)C3	17µM	-	0	?	?	-
SMILES	FLuc counter	Luc counter	ELG1 genotox	Rab9 prom act	NPC1 prom act	SMN2 splice up
O=C1CSC(c2ccc([N+](=O)[O-])cc2)N1c1ccc(O)cc1 (stereo not drawn)	0	-	0	0	0	-
CCOC(=O)c1c(NC(=O)COc2ccc(F)cc2)sc2c1CCC(C)C2 (stereo not drawn)	0	-	-	-	-	0
Cc1ccccc1N1CCN(C(=O)CCN2C(=O)c3ccccc3C2=O)CC1	17µM	0	0	0	0	0
Cn1ccnc1COc1ccc(/C=N/O)cc1	0	-	0	0	0	-
O=C(Nc1ccccc1N1CCOCC1)c1cnccn1	0	0	0	0	0	0
CCOC(=O)CNc1oc(-c2ccccc2)nc1-c1ccccc1	-	0	-	-	-	0
COc1cc(C(=O)Nc2cccc(S(=O)(=O)NCc3ccco3)c2)cc(OC)c1OC	0	-	0	0	0	-
CCn1c(=O)c2cc(C(=O)NCc3ccc(F)cc3Cl)sc2c2ccccc21	0	-	-	-	-	0
CCn1nc(C(=O)OCC(=O)c2c[nH]c3ccccc23)c2ccccc2c1=O	24µM	0	0	0	0	0
COc1ccccc1C1=NNC(=Nc2cccc(S(=O)(=O)N(C)C)c2)SC1	0	0	0	0	0	0
O=C(Nc1nc2ccc(F)cc2s1)C1CCN(S(=O)(=O)c2cc([N+](=O)[O-])ccc2Cl)CC1	11µM	0	0	0	0	0[1.84 µM]
Cc1ccc2c(c1)N(C(=O)c1ccc(F)cc1)C(C)(C)CC2(C)c1ccccc1 (stereo not drawn)	0	-	-	-	-	0
CCC(=O)Nc1ccccc1-c1nc2ccccc2n(CC(=O)c2ccc(C)c(C)c2)c1=O	0	-	-	-	-	-
CCCCOc1ccc(N=Cc2cccs2)cc1	5.4µM	0	0	0	0	0
O=C1NC2=C(C(=O)OC2)C(c2ccc(OC(F)(F)F)cc2)N1 (stereo not drawn)	0	-	0	0	0	-
CN(C)Cc1ccc(-c2cc3onc(-c4ccccc4)c3c(=O)n2C)cc1	-	0[7.66 µM]	-	-	-	0[9.22 µM]
COc1ccc2nc(/N=C/c3cccc(OC)c3O)sc2c1	0.95µM	-	?	?	0	-
N#C/C(=N\Nc1ccc(F)cc1)C(=O)C1CC1	0	-	0	0	0	-
CC1(C)Cc2nc3scc(NC(=O)c4ccccc4)c3cc2CO1	11µM	-	0	0	0	-
N#Cc1ccc(N=c2ssnc2Cl)cc1	15µM	0	0	0	0	0
Cc1cccc(NC(=O)CSCC(=O)N(CCC(C)C)c2c(N)n(Cc3ccccc3)c(=O)[nH]c2=O)c1	0	-	0	0	0	-
CCn1c(=O)cc(SCC(=O)Nc2ccc3c(c2)OCO3)c2ccccc21	0	0	0	0	0	0
COc1ccc(C(=O)/C=C/Sc2nc3ccccc3o2)cc1	2.39µM	-	0	0	0	-
Nc1nc(CSc2ccc(Cl)cc2)nc(N2CCCCC2)n1	?	0	0	0	0	0
Cn1nc(-c2ccc(N3CCOCC3)c(NS(=O)(=O)c3ccccc3)c2)c2ccccc2c1=O	0	0	13µM	0	0	?
SMILES	FLuc counter	Luc counter	ELG1 genotox	Rab9 prom act	NPC1 prom act	SMN2 splice up
Cc1cccc(-n2cnc3cc(C(=O)N4CCCCC4)ccc32)c1	24µM	0	0	?	?	?
O=C(CNC(=O)c1ccco1)NCc1ccc2c(c1)OCO2	-	-	0	-	-	-
Cc1ccc(-c2onc3ccc(C=O)cc23)cc1	?	0	5.2µM	?	?	?
O=C(O)CCc1ccc(-c2ccc(Cl)cc2)n1-c1cccc(C(F)(F)F)c1	?	-	-	-	-	0
CC(=NC1CC1)C1=C(O)c2ccccc2C1=O	17µM	0	?	?	0	0
CC1CCc2c(C(=O)Nc3nccs3)csc2C1 (stereo not drawn)	4.78µM	0	?	?	?	?
Cc1ccc2nc(NC(=O)C3CCN(S(=O)(=O)c4cc([N+](=O)[O-])ccc4Cl)CC3)sc2c1	?	0	0	0	0	0

High-throughput results (PubChem)
